Data published in PubChem BioAssay AID1159580 (chemical genetic matrix, 2015).
Several values for one entry are separate records, joined by “and”; a condition that tells them apart may be missing. Equal values may be shown once. Screen size: about 5,500 compounds; about 2,000 (36%) were called active. Another 18% or so got no clear call; they are omitted. The list shows a part of the results. A number with no mark means an inactive call. Rule as the data show it: active = normalized growth mostly below about 0.91 (no sharp cut-off); inconclusive = no clear call, values can overlap the other calls; inactive = mostly above about 0.92.

Assay: chemical genetic growth profiling, strain panel (AID 1159580);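 also: tested at 20 µM; growth read once vehicle control cultures reached saturation at 30 °C; 1 = growth at the plate median or of vehicle wells; lower values mean less growth of the strain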
Settings: S. cerevisiae deletion strains, growth OD

Structure (SMILES): COC(=O)C(C)c1ccc(C(=O)c2cccs2)cc1 (stereo unspecified)
- normalized growth (locus YAL013W, strain DEP1, hits give low values): 0.998
- normalized growth (locus YAL021C, strain ccr4, hits give low values): 1.01
- normalized growth (locus YAL026C, strain drs2, hits give low values): 0.988
- normalized growth (locus YAL030W, strain snc1, hits give low values): 1.01
- normalized growth (locus YBL061C, strain skt5, hits give low values): 1.01
- normalized growth (locus YBR009C, strain hhf1, hits give low values): 1
- normalized growth (locus YBR021W, strain FUR4, hits give low values): 0.971
- normalized growth (locus YBR023C, strain chs3, hits give low values): 1.01
- normalized growth (locus YBR171W, strain sec66, hits give low values): 1.01
- normalized growth (locus YBR229C, strain ROT2, hits give low values): 0.998
- normalized growth (locus YBR231C, strain swc5, hits give low values): 1.02
- normalized growth (locus YBR279W, strain paf1, hits give low values): 1
- normalized growth (locus YCL011C, strain gbp2, hits give low values): 1
- normalized growth (locus YCL016C, strain dcc1, hits give low values): 1
- normalized growth (locus YCL029C, strain bik1, hits give low values): 0.96
- normalized growth (locus YCL061C, strain MRC1, hits give low values): 1.01
- normalized growth (locus YCL069W, strain vba3, hits give low values): 1.01
- normalized growth (locus YCR088W, strain abp1, hits give low values): 1
- normalized growth (locus YDL005C, strain med2, hits give low values): 1.01
- normalized growth (locus YDL035C, strain GPR1, hits give low values): 0.957
- normalized growth (locus YDL040C, strain nat1, hits give low values): 1.01
- normalized growth (locus YDL074C, strain BRE1, hits give low values): 0.981
- normalized growth (locus YDL101C, strain DUN1, hits give low values): 1.01
- normalized growth (locus YDL134C, strain PPH21, hits give low values): 0.996
- normalized growth (locus YDL185W, strain tfp1, hits give low values): 0.939
- normalized growth (locus YDL192W, strain arf1, hits give low values): 0.951
- normalized growth (locus YDR001C, strain nth1, hits give low values): 1.02
- normalized growth (locus YDR069C, strain doa4, hits give low values): 1.02
- normalized growth (locus YDR101C, strain arx1, hits give low values): 0.975
- normalized growth (locus YDR137W, strain rgp1, hits give low values): 1
- normalized growth (locus YDR150W, strain NUM1, hits give low values): 0.985
- normalized growth (locus YDR159W, strain sac3, hits give low values): 1.02
- normalized growth (locus YDR162C, strain NBP2, hits give low values): 0.998
- normalized growth (locus YDR195W, strain ref2): 0.993
- normalized growth (locus YDR297W, strain sur2, hits give low values): 1.01
- normalized growth (locus YDR318W, strain mcm21, hits give low values): 0.907 (active)
- normalized growth (locus YDR334W, strain swr1, hits give low values): 1.01
- normalized growth (locus YDR335W, strain msn5, hits give low values): 0.997
- normalized growth (locus YDR388W, hits give low values): 0.973
- normalized growth (locus YDR392W, strain spt3, hits give low values): 0.999
- normalized growth (locus YDR502C, strain sam2, hits give low values): 0.959
- normalized growth (locus YEL003W, strain gim4, hits give low values): 1.01
- normalized growth (locus YEL037C, strain rad23, hits give low values): 1
- normalized growth (locus YEL061C, strain CIN8 (second series), hits give low values): 1.01
- normalized growth (locus YEL061C, strain CIN8, hits give low values): 0.991
- normalized growth (locus YER015W, strain faa2, hits give low values): 1.01
- normalized growth (locus YER016W, strain bim1, hits give low values): 1
- normalized growth (locus YER110C, hits give low values): 0.955
- normalized growth (locus YER111C, strain swi4, hits give low values): 1.01
- normalized growth (locus YER155C, strain BEM2 (second series), hits give low values): 1.01
- normalized growth (locus YER155C, strain BEM2, hits give low values): 0.997
- normalized growth (locus YER167W, strain BCK2, hits give low values): 0.956
- normalized growth (locus YFR010W, strain ubp6, hits give low values): 1.01
- normalized growth (locus YGL078C, strain dbp3, hits give low values): 0.968
- normalized growth (locus YGL086W, strain mad1, hits give low values): 0.92 (active)
- normalized growth (locus YGL167C, strain pmr1, hits give low values): 1.01
- normalized growth (locus YGL173C, strain kem1, hits give low values): 1.02
- normalized growth (locus YGL227W, strain vid30, hits give low values): 1.01
- normalized growth (locus YGL240W, strain doc1, hits give low values): 1
- normalized growth (locus YGL248W, strain PDE1, hits give low values): 0.998
- normalized growth (locus YGL253W, strain hxk2, hits give low values): 1
- normalized growth (locus YGR078C, strain PAC10, hits give low values): 0.995
- normalized growth (locus YGR135W, strain pre9, hits give low values): 0.946
- normalized growth (locus YGR229C, strain SMI1, hits give low values): 0.96
- normalized growth (locus YGR252W, strain gcn5, hits give low values): 0.934
- normalized growth (locus YHR013C, strain ard1, hits give low values): 1.01
- normalized growth (locus YHR027C, strain rpn1, hits give low values): 1.01
- normalized growth (locus YHR030C, strain SLT2, hits give low values): 0.991 and 0.936
- normalized growth (locus YHR079C, strain IRE1 (second series), hits give low values): 0.968
- normalized growth (locus YHR079C, strain IRE1, hits give low values): 0.949
- normalized growth (locus YHR094C, strain hxt1, hits give low values): 0.947
- normalized growth (locus YHR129C, strain ARP1, hits give low values): 0.999
- normalized growth (locus YHR142W, strain chs7, hits give low values): 0.991
- normalized growth (locus YHR200W, strain rpn10, hits give low values): 0.954
- normalized growth (locus YIL066C, strain RNR3, hits give low values): 0.977
- normalized growth (locus YIL073C, strain SPO22, hits give low values): 0.851
- normalized growth (locus YIR030C, strain dcg1, hits give low values): 0.957
- normalized growth (locus YJL092W, strain hpr5, hits give low values): 1
- normalized growth (locus YJL095W, strain BCK1 (second series), hits give low values): 1.01
- normalized growth (locus YJL095W, strain BCK1, hits give low values): 1.01 and 0.972
- normalized growth (locus YJL115W, strain asf1, hits give low values): 1.03
- normalized growth (locus YJL129C, strain trk1, hits give low values): 1.04
- normalized growth (locus YJL134W, strain LCB3, hits give low values): 0.991
- normalized growth (locus YJL154C, strain vps35, hits give low values): 1
- normalized growth (locus YJL164C, strain tpk1, hits give low values): 0.998
- normalized growth (locus YJL166W, strain qcr8, hits give low values): 1
- normalized growth (locus YJL168C, strain set2, hits give low values): 0.973
- normalized growth (locus YJL187C, strain SWE1 (second series), hits give low values): 1
- normalized growth (locus YJL187C, strain SWE1, hits give low values): 1.01
- normalized growth (locus YJR043C, strain POL32, hits give low values): 0.972
- normalized growth (locus YJR066W, strain TOR1, hits give low values): 0.982
